Records with an inconclusive call do not appear. Active and inactive are the calls of the source. Calls follow the shape of the dose curve; as a rule, active = well fitted inhibition curve with a large enough effect; inconclusive = small, poorly fitted or top-dose-only effect; inactive = no such curve, though single readings can be large or run the other way.
assay: Primary qHTS for small molecule stabilizers of the endoplasmic reticulum resident proteome: Secreted ER Calcium Modulated Protein (SERCaMP) assay (AID 1508630); conditions: SH-SY5Y GLuc-SERCaMP (Gaussia luciferase released on ER calcium loss) secretion, thapsigargin, luminescence; series mostly up to 38.4 µM; activity change, negative = inhibition: at the top concentration
Description: Assay Provider: Brandon K. Harvey Ph.D.
National Institute on Drug Abuse, National Institutes of Health, Baltimore, MD
Endoplasmic reticulum (ER) dysregulation is associated with human pathologies including neurodegenerative, cardiovascular, muscular, and diabetic conditions. Maintenance of ER calcium is critical for functions of the ER and its depletion can lead to loss of ER resident proteins, in a process termed exodosis. Therapeutic compounds capable of attenuating the redistribution of ER proteins under pathological conditions may slow or stop disease progression. To identify such compounds, we performed a quantitative high-throughput screen (qHTS) using the SERCaMP assay, which monitors secretion of ER resident proteins triggered by calcium depletion.
SERCaMP was initially developed as a reporter of ER calcium homeostasis using a Gaussia luciferase with a modified signal peptide and carboxy-terminus (GLuc-SERCaMP), modifications that confer secretion of the reporter in response to ER calcium depletion (Henderson et al., 2014). The assay was used to screen 9,501 compounds, including a collection of drugs approved by the FDA (US), EMA (EU), NHI (Japan), and HC (Canada) regulatory agencies (Huang et al., 2011). Since the SERCaMP reporter reflects the exodosis phenomenon (Trychta et al., 2018a), compounds identified in the screen have the potential to prevent exodosis by different mechanisms such as stabilizing ER calcium or augmenting ERS retrieval.
1. Henderson, M.J., Wires, E.S., Trychta, K.A., Richie, C.T., and Harvey, B.K. (2014). SERCaMP: a carboxy-terminal protein modification that enables monitoring of ER calcium homeostasis. Mol Biol Cell 25, 2828-2839.
2. Huang, R., Southall, N., Wang, Y., Yasgar, A., Shinn, P., Jadhav, A., Nguyen, D.T., and Austin, C.P. (2011). The NCGC pharmaceutical collection: a comprehensive resource of clinically approved drugs enabling repurposing and chemical genomics. Sci Transl Med 3, 80ps16.
3. Trychta, K.A., Back, S., Henderson, M.J., and Harvey, B.K. (2018a). KDEL Receptors Are Differentially Regulated to Maintain the ER Proteome under Calcium Deficiency. Cell Rep 25, 1829-1840 e1826.
SEQUENCE No. (1, 2, 3, etc.); […] (e.g., Cells, Incubation, Reagent, etc.); VALUE and DESCRIPTION.
1; Reagent; 5 uL; 1000 SH-SY5Y cells per wells
3; Compound; 23 nL; Control inhibitor / compound library
5; Reagent; 100 nM; Thapsigargin
7; Reagent; 1 uL; 0.5x coelenterazine
8; Detection; Luminescence; ViewLux imaging system
NOTES (numbers refer to sequence above)
1; SH-SY5Y human neuroblastoma cells stably expressing GLuc-SERCaMP (SH-SY5Y-GLuc-ASARTDL) cells were seeded in 1,536 well white tissue culture treated plates (Corning, Cat# 7464) in DMEM-high glucose-sodium pyruvate (ThermoFisher Scientific, Cat #10569) supplemented with 10% bovine growth serum (Hyclone), 10 U/ml penicillin (Gibco), 10 ug/ml streptomycin (Gibco), and 20 mM HEPES.
2; Assay plates were incubated for 5 hour at 37C in a humidified incubator containing 5% CO2.
3; qHTS libraries (23 nl, final concentrations of 1.53 uM, 7.67 uM, 38.3 uM) or controls (neutral control: DMSO, positive control: dantrolene) were added using a Kalypsis pin-tool Robotic System equipped with 1536 pinheads.
4; Cells were then incubated for 16 hours at 37C, 5% CO2.
5; Thapsigargin was added at 100 nM to deplete ER calcium stores.
6; Cells were incubated for 4 hour (37 °C, 5% CO2)
7; Gaussia luciferase in the medium was measured by adding 1 ul of 0.5x coelenterazine (final concentration 0.07x) prepared in Gaussia Luciferase Glow Assay Buffer (Pierce), without addition of the Cell Lysis Buffer Reagent.
8; Luminescence was measured using a ViewLux […] CCD imaging system (Perkin Elmer) equipped with clear filters. […] The same controls were also used for the calculation of the Z' factor, a measure of assay quality control, as previously described (Zhang et al., 1999). […]
% is scaled to controls: 0 for no effect and ±100 for the full control effect.

Structure (SMILES) | activity change, negative = inhibition | Potency
O=C(Cc1ccc(-c2ccc(OCCN3CCOCC3)cc2)cn1)NCc1ccccc1 | 98.7% (inactive) | –
Cc1cnc(-c2cnc(NCCNc3ccc(C#N)cn3)nc2-c2ccc(Cl)cc2Cl)[nH]1 | 56.2% (inactive) | –
O=C(C=Cc1cccnc1)NCCCCC1CCN(C(=O)c2ccccc2)CC1 | -60.9% (inactive) | –
C[C@]12CC[C@H](O)CC1=CCC1C2CC[C@]2(C)C(n3cnc4ccccc43)=CCC12 (stereo not given in full) | -5.96% (inactive) | –
COCCn1c2c([n+](Cc3cnccn3)c1C)C(=O)c1ccccc1C2=O | 108% (inactive) | –
O=C(O)c1ccc2cc(-c3ccc(O)c(C45CC6CC(CC(C6)C4)C5)c3)ccc2c1 | 97.4% (inactive) | –
COc1cc2c(Oc3ccc(NC(=O)C4(C(=O)Nc5ccc(F)cc5)CC4)cc3F)ccnc2cc1OCCCN1CCOCC1 | 400% (inactive) | –
C[C@@H](Oc1cc(-c2cnn(C3CCNCC3)c2)cnc1N)c1c(Cl)ccc(F)c1Cl | 0% (inactive) | –
CNC(=O)c1nn(C)c2c1C(C)(C)Cc1cnc(Nc3ccc(N4CCN(C)CC4)cc3)nc1-2 | 299% (inactive) | –
O=C(C=Cc1cccc(S(=O)(=O)Nc2ccccc2)c1)NO | 142% [at 76.3 µM] (inactive) | –
CC(C)c1cc(C(=O)N2Cc3ccc(CN4CCN(C)CC4)cc3C2)c(O)cc1O | 23% (inactive) | –
CCC1=C[C@@H]2CN(C1)Cc1c([nH]c3ccccc13)[C@@](C(=O)OC)(c1cc3c(cc1OC)N(C)[C@@H]1[C@@](O)(C(=O)OC)[C@H](OC(C)=O)[C@]4(CC)C=CCN5CC[C@]31[C@@H]54)C2 | 98.4% (inactive) | –
CC(=O)Nc1sc2c(c1-c1nc3ccccc3s1)CNC2 | 36.4% (inactive) | –
CC1(C)CC(=O)c2c(C(F)(F)F)nn(-c3ccc(C(N)=O)c(NC4CCC(OC(=O)CN)CC4)c3)c2C1 (stereo not given) | 0% (inactive) | –
CNC(=O)c1cc(Oc2ccc(NC(=O)Nc3cc(C(C)(C)C)nn3-c3ccc4ncccc4c3)c(F)c2)ccn1 | 34.2% (inactive) | –
CN1CCN(c2ccc3nc(-c4c(N)c5c(F)cccc5[nH]c4=O)[nH]c3c2)CC1 | 337% (inactive) | –
CC1(O)CC(c2nc(-c3ccc4ccc(-c5ccccc5)nc4c3)c3c(N)nccn23)C1 (stereo not given) | 0% (inactive) | –
Cc1cc(Nc2ncnc3ccc(-c4ccc(CNCCS(C)(=O)=O)o4)cc23)ccc1Oc1ccn2ncnc2c1 | -38% (inactive) | –
CC=C1NC(=O)[C@H]2CSSCCC=C[C@H](CC(=O)N[C@H](C(C)C)C(=O)N2)OC(=O)[C@H](C(C)C)NC1=O | 38.7% (inactive) | –
Cc1c(Cn2c(C)nc3c(C(=O)O)cc(N4CCOCC4)cc32)cccc1C(F)(F)F | 31.6% (inactive) | –

Structure (SMILES) | activity change, negative = inhibition | Potency
COc1cc(-c2nn(C3CCC(N4CCN(C(C)=O)CC4)CC3)c3ncnc(N)c23)ccc1NC(=O)c1cc2ccccc2n1C (stereo not given) | 0% (inactive) | –
CCN(CC)CCCCNc1ncc2cc(-c3cc(OC)cc(OC)c3)c(NC(=O)NC(C)(C)C)nc2n1 | 145% (inactive) | –
Cn1cncc1[C@@](N)(c1ccc(Cl)cc1)c1ccc2c(c1)c(-c1cccc(Cl)c1)cc(=O)n2C | 0% (inactive) | –
O=C(Nc1ncc(-c2cc(C(F)F)nn2-c2c(Cl)cccc2Cl)s1)C1CC1 | 192% (inactive) | –
c1nc2nc(Nc3ccc(N4CCOCC4)cc3)nc(NC3CCCCC3)c2[nH]1 | 360% (inactive) | –
CC[C@H]1CN2CCc3cc(OC)c(OC)cc3[C@H]2C[C@@H]1C[C@@H]1NCCc2cc(OC)c(OC)cc21 | 391% (inactive) | –
CC(C)c1noc(N2CCC(COc3ccc(-c4ccc(S(C)(=O)=O)cc4)nc3)CC2)n1 | 139% (inactive) | –
Cn1cc(-c2ccncc2)c(-c2ccc(OCc3ccc4ccccc4n3)cc2)n1 | 131% (inactive) | –
Cn1cc(-c2[nH]c3cc(NC(=O)[C@H](N)C4CCCCC4)cc4c3c2C=NNC4=O)cn1 | 118% (inactive) | –
Cc1cn2cc(C(=O)N(C)CCO)cc(N[C@@H]3CCOc4cccc(C)c43)c2n1 | 22.8% (inactive) | –
CCS(=O)(=O)c1cccc(-c2cc(C(=O)NC3CCN(C)CC3)c(C)c3[nH]c4ncc(C)cc4c23)c1 | 85.4% (inactive) | –
Cn1c(=O)n(-c2ccc(C(C)(C)C#N)cc2)c2c3cc(-c4cnc5ccccc5c4)ccc3ncc21 | 91.9% (inactive) | –
Nc1nc(-c2nn(Cc3ccccc3F)c3ncccc23)nc(N)c1N1CCOCC1 | 79.4% (inactive) | –
CN1CCN(c2cc(C(=O)Nc3ccc4c(c3)-c3c(c(C(N)=O)nn3-c3ccc(F)cc3)CC4)c(Cl)cn2)CC1 | 110% (inactive) | –
CS(=O)(=O)c1ccc(-c2cnc(N)c(C(=O)Nc3ccccc3)n2)cc1 | -26.2% (inactive) | –
CC[C@H](CO)Nc1nc(NCc2ccccc2)c2ncn(C(C)C)c2n1 | – | inactive
Cc1cnc(Nc2ccc(F)cc2Cl)nc1-c1c[nH]c(C(=O)N[C@H](CO)c2cccc(Cl)c2)c1 | 0% (inactive) | –
COc1cc(Nc2ncc(F)c(Nc3ccc4c(n3)N(COP(=O)(O)O)C(=O)C(C)(C)O4)n2)cc(OC)c1OC | 0% (inactive) | –
COc1cccc(Nc2c(C(N)=O)cnc3c(C)cc(S(=O)(=O)c4cccc(C(=O)N(C)C)c4)cc23)c1 | 152% [at 21.6 µM] (inactive) | –
CC[C@@]1(O)C(=O)OCc2c1cc1n(c2=O)Cc2cc3cc(O)ccc3nc2-1 | 225% (inactive) | –

From PubChem BioAssay (NCATS)
